The list is not random: actives were taken first. Their share in the collection is about 8.3%.
Chronic BCR inh: inhibitors of chronic active B-cell receptor signaling. Potency, µM (doses to about 46.1 µM), inactives show at the highest dose activity change, negative = inhibition, usual class: inhibitors. 340,000 tested, 0.05% active. ABC-DLBCL IkBa-CBG/CBR reporter, luminescence ratio, 4 h; active = well fitted inhibition curve with a large enough effect in the signal ratio, with a control signal flat, not every such curve was filed as active; inconclusive = small, poorly fitted or top-dose-only effect, or effect the other way, or a change in a side signal; the % refers to the signal ratio;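 also: potency is read from the fitted curve at half-maximal effect; plate controls were basal doxycycline-induced cells for no effect and cells given 10 µM MG132 for full effect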
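Cell line TMD8 (human ABC DLBCL), stably expressing tet-inducible CBG68-IkBa fusion and CBR; IMDM/0.5% FBS; cpd up to 46 uM; dox induction, 4 h, 37C/5% CO2; dual luminescence; green/red ratio; MG132 control.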
VP16 counter: counter-screen for ROR gamma inhibitors: Gal4-VP16 reporter | Drosophila S2 Gal4-VP16 UAS-luciferase, luminescence, 20 h | Potency, µM (doses to about 53.6 µM), for the others: at the top dose activity, negative = inhibition, most hits filed as inhibitors | 310,000 tested, 3.5% active | AID 2546;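 also: Gal4-VP16 expression switched on by copper sulfate through the metallothionein promoter; potency is read from the fitted curve at half-maximal effect; % is scaled to controls: 0 for no effect and ±100 for the full control effect; nearly all actives have a fitted effect of over 50% in size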
Giardia kill: Giardia lamblia killing | Giardia lamblia trophozoite viability | activity change, % at 7.66 µM, hits read low | 340,000 tested, 0.15% active; in the data active = activity change below about -80%; inconclusive = between about -30% and that limit;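 also: parasites exposed to compound for two days anaerobically before the ATP read; % is scaled to controls: 0 for no effect and ±100 for the full control effect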
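Giardia trophozoites, 100 cells per well, were exposed to compounds for 48 hrs at 37 deg C under anaerobic conditions; viability was then read as ATP content by bioluminescence after 15-30 min at room temperature.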
MCF10A rerep: inducers of DNA re-replication in MCF 10A breast cells; MCF 10A DNA re-replication, Hoechst nuclear intensity, 48 h; Potency, µM (doses to about 46.1 µM), without a hit: top-dose activity, positive = re-replication, hits mostly activators; 350,000 tested, 2.9% active; AID 624296; also: potency is read from the fitted curve at half-maximal effect; % of control where 0% means no effect; nearly all actives have a fitted effect of over 50% in size
RORg inh: blocks mouse ROR gamma transcriptional activity. Drosophila S2 Gal4-RORgamma UAS-luciferase reporter, 20 h. Potency, µM (series often up to 53.6 µM), for inactives: top-dose activity change, negative = inhibition, usual class: inhibitors. 310,000 tested, 5.4% active; also: potency is read from the fitted curve at half-maximal effect; % is scaled to controls: 0 for no effect and ±100 for the full control effect; nearly all actives have a fitted effect of over 60% in size
Target sequence (P51450 whole entry, looked up, the tested form may be a part): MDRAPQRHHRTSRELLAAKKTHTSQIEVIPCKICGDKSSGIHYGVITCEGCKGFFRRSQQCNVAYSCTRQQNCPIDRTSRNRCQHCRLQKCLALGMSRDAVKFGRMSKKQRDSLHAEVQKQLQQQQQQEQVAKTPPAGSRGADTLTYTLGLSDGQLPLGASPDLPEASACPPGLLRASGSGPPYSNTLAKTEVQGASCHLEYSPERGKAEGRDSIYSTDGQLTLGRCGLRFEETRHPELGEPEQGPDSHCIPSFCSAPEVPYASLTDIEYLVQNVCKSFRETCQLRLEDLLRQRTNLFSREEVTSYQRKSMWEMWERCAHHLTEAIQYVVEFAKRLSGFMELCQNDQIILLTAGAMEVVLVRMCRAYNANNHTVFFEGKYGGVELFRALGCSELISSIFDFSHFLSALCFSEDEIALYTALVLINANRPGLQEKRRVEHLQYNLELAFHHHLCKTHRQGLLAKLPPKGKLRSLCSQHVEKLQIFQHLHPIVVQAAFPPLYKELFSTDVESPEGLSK
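Luminescence from a UAS-regulated Photinus luciferase reporter in stably transfected Drosophila Schneider cells is measured; decreased signal marks ROR gamma inhibition. Fusion expression is induced by 700 uM copper sulfate for 20 hr.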
SW480 rereplic: inducers of DNA re-replication in SW480 colon cancer cells | SW480 DNA re-replication, Hoechst DNA content imaging, 48 h | Potency, µM (series often up to 46.1 µM), for inactives: top-dose re-replication activation, hits mostly activators | 340,000 tested, 1.8% active | AID 624297; also: potency is read from the fitted curve at half-maximal effect; % of control where 0% means no effect; nearly all actives have a fitted effect of over 55% in size
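First, 250 cells per well were seeded. Next, compound or vehicle (23 nL) was pinned in, plates sat 48 hr at 37 C. Finally Hoechst was added for 40 min before fluorescence scanning.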
The depositor's hits bear a star; ? = inconclusive; nt = no result given; [ ] = remark or other dose. Unless noted, calls follow the shape of the dose curve; as a rule, active = well fitted curve in the direction sought with a large enough effect; inconclusive = small, poorly fitted or top-dose-only effect, or another doubt; inactive = no such curve, though single readings can be large; an effect the other way counts as inactive or inconclusive.

SMILES	Chronic BCR inh	VP16 counter	Giardia kill	MCF10A rerep	RORg inh	SW480 rereplic
COc1ccc(/C(C)=N/NC(=O)OC(C)(C)C)cc1[N+](=O)[O-]	-12%	19%	-19	-1%	34%	-8%
CCCCC(=O)N/C(N)=N/c1nc2ccccc2o1	?	-12%	-2	7%	?	1%
CCCCCCCN(C(=O)CCl)c1ccccc1C	?	?	-5	0%	?	7.3µM*
C[C@H]1C2=C3C(C[C@H]4C(=O)N(c5ccccc5)C(=O)[C@H]4[C@H]3[C@@]3(Cc4ccccc4)C(=NCCc4c[nH]c5ccccc45)OC(=O)N3C2=O)[C@H]2C(=O)N(c3ccccc3)C(=O)[C@H]21 (stereo partly drawn)	nt	5%	nt	nt	3%	nt
Cc1ccc(N2CCN(CC(O)COc3cccc4ccccc34)CC2)cc1 (stereo not drawn)	?	-22%	-1	?	4%	19%
COc1cc(OC)c2c(-c3cccc(-c4cccc(C)c4)c3)cc(=O)oc2c1	?	-6%	7	?	2%	?
Cc1ccc2oc(-c3ccc(C)c(NC(=S)NC(=O)c4cccs4)c3)nc2c1	-2%	7.1µM*	-16	10µM*	7.1µM*	-6%
Cc1ccc(SC(C)C(=O)NC(N)=O)c(C)c1 (stereo not drawn)	3%	7%	-8	0.58µM*	-9%	-3%
O=C(Cc1cccs1)Nc1ccc(Cl)c(S(=O)(=O)N2CCOCC2)c1	-8%	nt	-7	-15%	nt	5.8µM*
O=C(Nc1ccc2[nH]c(=S)sc2c1)c1ccccc1	-6%	10%	-2	6%	-23%	-5%
CCOc1ccnc2c1c(=O)n(Cc1cc(OC)cc(OC)c1)c(=O)n2C	-5%	-3%	-3	0%	-27%	13%
O=C(Cc1ccccc1)N/N=C/c1ccc[nH]1	-6%	-16%	13	-6%	13µM*	-1%
CC(=O)NNc1nc(-c2ccc(NC(C)=O)cc2)cs1	-4%	?	-21	0%	-5%	0%
CCc1ccc(NC(=S)NC2CC3CCCC(C2)N3Cc2ccccc2)cc1 (stereo not drawn)	?	4.5µM*	-5	?	7.1µM*	-82%
COc1ccccc1C(=O)NC(=O)OCCn1c(C)cnc1[N+](=O)[O-]	-1%	-7%	-82*	?	-21%	-4%
Cc1cc(=O)oc2cc(OCC(=O)OCC(=O)NCCc3ccccc3)ccc12	-2%	9%	-3	-2%	-4%	-13%
CCOc1ccc(N2C(=O)CC(Sc3nnnn3-c3ccccc3)C2=O)cc1 (stereo not drawn)	?	?	3	?	4µM*	16µM*
O=C1C2(CCCC13COC(c1ccc(O)cc1)OC3)COC(c1ccc(O)cc1)OC2 (stereo not drawn)	9%	-3%	-9	-1%	7%	?
COc1ccc(-c2csc(N(CC(C)C)C(=O)c3ccco3)n2)cc1	?	6%	-15	18µM*	21%	?
CCN(CC(=O)NCCc1ccc(Cl)cc1)Cc1nc2ccccc2c(=O)[nH]1	3%	?	-7	13%	2.2µM*	3%
O=C(NC(=S)NCCN1CCOCC1)c1ccccc1Cl	-7%	-3%	8	-1%	-30%	-2%
COCCN(CCOC)S(=O)(=O)c1ccc(C(=O)Nc2ccc([N+](=O)[O-])cc2OC)cc1	-5%	3%	16	-22%	-7%	2%[1.84 µM]
CC(C)[C@H](NC(=O)OC(C)(C)C)c1nnc(S(=O)(=O)Cc2c(F)cccc2Cl)o1	?	5µM*	4	9.2µM*	4.5µM*	20%
CCC(C)Sc1cccc(-c2nc3ccccn3c2NCc2ccccc2)c1 (stereo not drawn)	?	nt	-8	18µM*	nt	1%
COCCNC(=O)Cn1cnc([N+](=O)[O-])n1	0%	-3%[10 µM]	25	-48%	?	-3%
SMILES	Chronic BCR inh	VP16 counter	Giardia kill	MCF10A rerep	RORg inh	SW480 rereplic
Cc1nc(N2CCN(C(=O)c3ccco3)CC2)c(C#N)c2c1CCCC2	11%	?	30	7%	-16%	-4%
COc1ccc(CNC(=O)[C@H](C)[C@H]2C[C@]2(C)[C@H](NC(=O)OCc2ccccc2)c2ccccc2)cc1OC	nt	-6%	nt	nt	30%	nt
C[C@@]12C(=O)OC(=O)[C@]1(C)[C@H]1CC[C@@H]2O1	nt	5µM*	nt	?	-13%[2.98 µM]	2%[20.6 µM]
O=C1c2ccccc2C(=O)N1Cc1cnc(N2CCN(c3ccccc3)CC2)s1	4%	1%	10	?	-1%	18µM*
CCC(C(=O)Nc1ccccc1F)n1nc(C)c2c(C)n(-c3ccccc3)nc2c1=O (stereo not drawn)	0%	5%	-11	4%	18%	29µM*
Cc1ccc(S(=O)(=O)C2(C(=O)Nc3ccc(C(C)C)cc3)CC2)cc1	3%	2%	5	-2%	35%	2%
CC12CCC(/C(=N/O)C1=O)C2(C)C (stereo not drawn)	nt	-3%	7	nt	-6%	nt
COc1ccc(-c2csc(NC(=S)NC(=O)c3cccs3)n2)cc1Br	0%	11µM*	?	?	4.5µM*	?
CC(=O)Nc1ccc(N/C=C/C(=O)c2ccco2)cc1	?	?	-7	-2%	?	-4%
N#Cc1cc2c(nc1SCC(=O)Nc1sc3c(c1C#N)CCC3)CCCCC2	7%	-6%	-6	0.82µM*	-28%	18µM*
Cc1cccc(NC(=O)c2cc(NC(=O)C3CCCCC3C(=O)O)ccc2Cl)n1 (stereo not drawn)	-1%	1%	-17	2%	-18%	-6%
CC(C)CN=C(NS(=O)(=O)c1ccccc1)C(Cl)(Cl)Cl	?	?	-12	2.9µM*	?	6.5µM*
S=C(Nc1ccccc1)N1CCCCC1	-1%	-17%	9	29%	11µM*	?
CC(NCC(O)COCCC12CC3CC(CC(C3)C1)C2)c1ccccc1 (stereo not drawn)	?	?	-1	?	13µM*	?
CSc1ccc(/C=N/n2c(C3CCCCC3)n[nH]c2=S)cc1	10%	?	1	16µM*	1.6µM*	?

Compound activity as filed in PubChem BioAssay.
